From PubChem
KAT2A inh = GCN5L2 (KAT2A) acetyltransferase inhibition | Q92830 | GCN5L2 HAT assay, ThioGlo1 CoA-SH fluorescence | Potency, µM (titrated, usually from 58.9 µM), most hits filed as inhibitors | 390,000 compounds, 0.21% hits
Target sequence (Q92830 whole entry, looked up): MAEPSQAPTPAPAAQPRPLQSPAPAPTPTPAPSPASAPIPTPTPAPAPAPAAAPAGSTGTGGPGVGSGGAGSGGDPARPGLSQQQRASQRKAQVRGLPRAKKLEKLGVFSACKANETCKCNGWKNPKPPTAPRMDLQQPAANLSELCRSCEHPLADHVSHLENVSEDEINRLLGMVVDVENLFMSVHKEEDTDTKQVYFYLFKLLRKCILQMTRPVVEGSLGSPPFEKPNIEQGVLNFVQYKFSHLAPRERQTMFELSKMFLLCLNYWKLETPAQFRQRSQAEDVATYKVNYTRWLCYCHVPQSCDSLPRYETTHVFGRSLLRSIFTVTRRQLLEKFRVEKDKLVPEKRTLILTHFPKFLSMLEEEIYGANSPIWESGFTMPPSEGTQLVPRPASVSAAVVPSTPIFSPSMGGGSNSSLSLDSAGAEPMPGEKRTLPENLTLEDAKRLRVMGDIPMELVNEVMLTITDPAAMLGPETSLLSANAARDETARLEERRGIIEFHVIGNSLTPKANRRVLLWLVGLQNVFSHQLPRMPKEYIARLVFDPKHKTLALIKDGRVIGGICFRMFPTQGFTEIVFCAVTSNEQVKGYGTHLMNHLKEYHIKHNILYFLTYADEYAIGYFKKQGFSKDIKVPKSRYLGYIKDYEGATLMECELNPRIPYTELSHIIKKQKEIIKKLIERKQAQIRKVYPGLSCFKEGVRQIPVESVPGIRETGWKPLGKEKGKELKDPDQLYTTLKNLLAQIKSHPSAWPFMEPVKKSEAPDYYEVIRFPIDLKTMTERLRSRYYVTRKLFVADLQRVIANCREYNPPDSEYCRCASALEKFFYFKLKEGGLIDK
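GCN5L2 (20nM final) in 50mM HEPES, 0.1mM EDTA pH 7.5, 0.01% Tween-20 was preincubated 15 min at room temperature with compound, then given ThioGlo1 (50uM), H3(1-25) peptide (75uM) and acetyl-CoA (70uM); CoA-thiol fluorescence (Ex340/Em540) was read at 0 and 20 min.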
Pol eta inh = blocks human DNA polymerase eta activity. Q9Y253. recombinant Pol eta, fluorescent DNA replication assay. Potency, µM (series often up to 114 µM), hits mostly inhibitors. 390,000 compounds, 1.2% hits. AID 588591
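Fluorescent replication assay: 50 nM final substrate added after a 15 min room-temperature compound preincubation with 10 nM enzyme. Signal taken at 0 min and again at 10 min.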
Pol beta inh-1 = DNA polymerase beta (human) inhibition; 340,000 compounds, 1.3% hits; P06746; Pol beta primer extension/strand displacement, fluorescence kinetic; Potency, µM (doses to about 114 µM), usual class: inhibitors
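Values derive from four-parameter Hill fits of normalized kinetic data: reads at 0 and 10 min following addition of 50 nM substrate to 10 nM Pol beta preincubated 15 min with compound.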
GLS inhibitor = inhibitors of human glutaminase (GLS); O94925; GLS enzymatic activity, qHTS titration; Potency, µM (highest dose often 45.5 µM), usual class: inhibitors; 410,000 compounds, 0.21% hits; AID 624170
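hKGA in 45 mM KH2PO4 (pH 8.2), 0.02% Tween-20 with compound, then 1mM L-Glutamine (stock as added) plus glutamate oxidase/HRP/Amplex red coupling mix. Fluorescence read initially and after 30 min at RT; signal change reflects glutamate formation.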
POLK inh = inhibitors of human DNA polymerase kappa | purified Pol kappa, fluorescent DNA synthesis assay, 10 min | Potency, µM (top dose mostly 107 µM), actives largely listed as inhibitors | 400,000 compounds, 0.53% hits | AID 588579
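10 nM Pol kappa preincubated 15 min at room temperature with compounds, then reaction started with substrate at 50 nM final. Fluorescence read kinetically at 0 and 10 min; buffer-only wells served as negative control.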
POLI inh = inhibitors of human DNA polymerase iota; Pol iota fluorescent replication assay, 10 min; Potency, µM (titrated, usually from 115 µM), most hits filed as inhibitors; 390,000 compounds, 1% hits; AID 588590
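Pol iota at 10 nM preincubated 15 min with compounds at room temperature; reaction started with fluorescent substrate, 50 nM final. Fluorescence read kinetically at 0 and 10 min; buffer-only wells as negative control.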
Pol beta inh-2 = Human Pol beta inhibitor hit validation; shares compounds with Pol beta inh-1; Pol beta primer extension/strand displacement, fluorescence kinetic; Potency, µM, usual class: inhibitors; 250 compounds, 87% hits; calls by dose curve
Klenow inh = inhibits Klenow fragment polymerase in counter-screen. AID 540300. Klenow exo- polymerase counter-screen, fluorescent DNA substrate. activity change, negative = inhibition, % at 57.1 µM. shares compounds with Pol beta inh-1. 250 tested, under 10 active
HIV RT counter = counter-screen for DNA polymerase beta inhibitors: HIV-1 RT inhibition; shares compounds with Pol beta inh-1; activity % (negative = inhibition, positive = activation), % at 57.1 µM; 250 tested, under 10 active; HIV-1 RT polymerase activity, counter-screen; AID 540301
POLB inh gel = DNA polymerase beta inhibition, radiolabeled validation. shares compounds with Pol beta inh-1. radiolabeled primer extension gel assay, phosphorimager. inhibition, % at 10 µM. 110 compounds, 91% hits;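 active = inhibition at 10 µM of 30% or more; inconclusive = no clear call, values can overlap the other calls; inactive = inhibition at 10 µM under 30%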
Pol iota confirm = Inhibitors of human DNA polymerase iota, confirmation; Potency, µM, hits mostly inhibitors; AID 720496; Pol iota primer extension, TAMRA/BHQ fluorescence; 1,500 compounds, 77% hits; shares compounds with POLK inh
Hits are given with their value; n = inactive; u = inconclusive; x = no result shown. Shown are actives, neighbours in structure and some others; about 2.4% of the full set was active somewhere. Unless noted, calls follow the shape of the dose curve; as a rule, active = well fitted curve in the direction sought with a large enough effect; inconclusive = small, poorly fitted or top-dose-only effect, or another doubt; inactive = no such curve, though single readings can be large; an effect the other way counts as inactive or inconclusive.

SMILES | KAT2A inh | Pol eta inh | Pol beta inh-1 | GLS inhibitor | POLK inh | POLI inh | Pol beta inh-2 | Klenow inh | HIV RT counter | others
O=S(=O)(c1cccc(Br)c1)N1CCN(c2nc(-c3cccs3)nc3ccccc23)CC1 | x | x | x | x | n | n | x | x | x
O=C(Nc1nnc(SCc2c(Cl)cccc2Cl)s1)C1CC(=O)N(c2ccc3c(c2)OCCO3)C1 (stereo not given) | n | u | 7.08µM | n | u | 15.8µM | u | n | n
O=S(=O)(Nc1nccs1)c1ccc(Nc2nnc(-c3ccccc3)c3ccccc23)cc1 | n | u | 14.1µM | n | n | u | 35.5 | n | n
O=[N+]([O-])c1cc(CN2CCOCC2)c2cccnc2c1O | u | 8.91µM | 2.51µM | n | u | u | 4.47 | n | n
Cc1ccc(Cn2c(CO)cnc2SCC(=O)Nc2ccc(C)c(Cl)c2)cc1 | u | n | n | n | n | n | x | x | x
CCC(=O)Nc1ccc(-c2nnc(SCc3ccccc3)n2C)cc1 | x | x | x | x | n | n | x | x | x
NS(=O)(=O)c1ccc(NC(=O)c2ccc(-c3ccccc3)cc2)cc1 | u | u | 14.1µM | n | u | u | 15.8 | n | n
CS(=O)(=O)Oc1ccc(Br)c2cccnc12 | n | n | n | n | n | n | x | x | x
CCOc1ccc(C(=O)/C=C/Nc2ccc(S(=O)(=O)Nc3cc(C)nc(C)n3)cc2)cc1 | n | u | 8.91µM | n | n | 39.8µM | 35.5 | n | n | POLB inh gel=69.2
COc1ccc(C(c2c(C)[nH][nH]c2=O)c2c(C)[nH][nH]c2=O)cc1Br | n | n | n | n | n | u | x | x | x
COc1ccccc1N1CCN(C(=O)c2cc3c(s2)CCC3)CC1 | n | u | 7.94µM | n | n | n | u | n | n | POLB inh gel=74.4
CCN(CC)CCCNC(=O)c1ccc(Cn2c(SCc3ccccc3)nc3cccnc32)cc1 | n | n | n | n | n | n | x | x | x
CCOc1ccc(C(=O)Nc2ccc(NC(=O)c3ccccc3)c(C)c2)cc1[N+](=O)[O-] | u | n | 20µM | n | n | n | 17.8 | n | n
O=C(CSc1nc2c(cnn2-c2ccccc2)c(=O)[nH]1)c1ccc(Cl)cc1 | n | u | 5.01µM | n | n | u | 7.08 | n | n
O=c1[nH]c(C(Cl)Cl)nc2sc3c(c12)CCN(Cc1ccccc1)C3 | n | 39.8µM | 12.6µM | n | u | u | 15.8 | n | n
C=CCn1c(=NC(=O)c2sc3ccccc3c2Cl)sc2cc(S(N)(=O)=O)ccc21 | n | u | 8.91µM | n | u | n | 14.1 | n | n
Cc1ncc(CO)c2c1Oc1nc(-c3ccccc3)nc(SCC(=O)N3CCCCC3)c1C2 | n | u | n | n | n | n | x | x | x
O=C(CSc1ccc(Cl)cc1)c1ccco1 | n | 22.4µM | 7.94µM | n | 28.2µM | u | 12.6 | n | n
COc1ccc(C(=O)Nc2ccc3c(c2)C(=O)c2ccccc2C3=O)cc1OC | n | u | 2.24µM | n | n | n | 22.4 | n | n | POLB inh gel=70.3
Cc1ccc2nc(/C(C#N)=C\c3ccc(Oc4ccc(C(F)(F)F)cc4[N+](=O)[O-])cc3)[nH]c2c1 | n | u | 7.08µM | n | n | n | 14.1 | n | n | Pol iota confirm=42.3
Cc1nn(-c2ccccn2)c2c1-c1nc(N)ncc1CC2 | n | n | n | n | n | n | x | x | x
CCn1cc(C(=O)NCc2ccco2)c(=O)c2cc(F)c(N3CCN(C(=O)c4ccco4)CC3)cc21 | n | u | 14.1µM | n | u | u | u | n | n
COc1ccc(NC(=O)c2nc(-c3ccc(C)cc3)n3c2CCCCC3)cc1 | n | n | n | n | n | n | x | x | x
O=C(CSc1nnc(NC(=O)NC2CCCCC2)s1)Nc1ccccc1F | n | n | u | n | n | n | x | x | x
Cc1ccc(C(=O)Oc2ccc(C(=O)COC(=O)C3CC(=O)N(Cc4ccco4)C3)cc2)cc1 (stereo not given) | n | 12.6µM | 15.8µM | n | 44.7µM | 4.47µM | 14.1 | n | n
SMILES | KAT2A inh | Pol eta inh | Pol beta inh-1 | GLS inhibitor | POLK inh | POLI inh | Pol beta inh-2 | Klenow inh | HIV RT counter | others
OCCN(CCO)c1ccc(/C=C/c2ccnc3ccccc23)cc1 | x | x | x | x | n | n | x | x | x
COc1ccc(CCNC(=O)c2nnn(CC(=O)Nc3ccc(C)cc3C)c2N)cc1OC | n | u | 0.562µM | n | n | 35.5µM | 25.1 | n | n | POLB inh gel=52.0;Pol iota confirm=u
CC(=O)c1ccc(-n2c(CCC(=O)O)ccc2-c2cccs2)cc1 | n | u | u | n | n | u | x | x | x
CCN(CC)c1ccc(-c2nnc(SCC(=O)NCc3ccco3)n2CC)cc1 | x | x | x | x | n | n | x | x | x
COc1ccc2cc3c(N)nn(C(=O)c4ccc(Cl)c([N+](=O)[O-])c4)c3nc2c1 | n | u | 1.58µM | n | n | u | 3.16 | n | n
O=C(COC(=O)C1CC(=O)N(Cc2ccco2)C1)c1ccc(OC(=O)c2ccco2)cc1 (stereo not given) | u | 3.16µM | 7.08µM | u | 31.6µM | 17.8µM | 8.91 | n | u
CCN(CC(=O)Nc1ccccc1C(F)(F)F)C(=O)c1cc2c(s1)CCCCC2 | n | n | x | n | n | n | x | x | x
N#C/C(=C\c1ccc(OCc2ccc(Br)cc2)cc1)C(=O)Nc1cccc(C(=O)O)c1 | u | u | 8.91µM | n | n | n | 15.8 | n | n | Pol iota confirm=67
COC(=O)CCCC1=CC2=C(c3ccccc3)C(=O)C(C)(OC(=O)C3CCCC3)C(=O)C2=CN1C1CCCC1 (stereo not given) | n | n | n | n | n | n | x | x | x
CCN1CCN(c2ncc3c(n2)CCN(Cc2ccccc2C)C3)CC1 | n | n | n | n | n | n | x | x | x
O=C(Nc1nc(-c2ccco2)c(-c2ccco2)s1)C1CC(=O)N(c2ccc3c(c2)OCCO3)C1 (stereo not given) | u | 8.91µM | 8.91µM | n | 20µM | 7.94µM | u | n | n | POLB inh gel=97.1
O=[N+]([O-])c1ccc(/C=N/Nc2nc(-c3ccccc3)c3cc(Br)ccc3n2)o1 | n | u | n | n | n | n | x | x | x
